The text below walks through data of PubChem BioAssay AID504832 (National Center for Advancing Translational Sciences (NCATS), 2011).

Molecules are shown by their SMILES. The whole screen tested about 310,000 compounds, of which about 18,000 (5.8%) were called active. Where a call stands in place of a potency, no number is given. Roughly 22% stayed inconclusive and do not appear here. For the sample, actives were picked, then their nearest neighbours and some compounds at random. Unmarked numbers belong to inactive results. Calls come from the whole dose curve; as a rule, active = well fitted inhibition curve with a large enough effect; inconclusive = small, poorly fitted or top-dose-only effect, or another doubt; inactive = no such curve, though single readings can be large or run the other way.
Potency is the fitted concentration of half-maximal effect.

This experiment in a line: Primary qHTS for delayed death inhibitors of the malarial parasite plastid, 48 hour incubation. As to conditions: P. falciparum luciferase growth in erythrocytes; series mostly up to 28.7 µM. In short, it runs like this: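 Read-out is firefly luciferase luminescence from an integrated reporter in P. falciparum, so falling signal marks reduced parasite growth. Infected erythrocytes were at 2% hematocrit and 0.1% parasitemia (final) in Albumax-supplemented RPMI 1640.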
(Quantitative high-throughput screening tests each substance at several concentrations.)
On to `CCOC(=O)/C(C#N)=C/c1ccc(N2CCN(Cc3ccccc3)CC2)cc1`, for which the Potency entry was “inactive”. Same read-out and setting: the same measure for `CC(=O)c1ccc(N2CCN(CC(O)c3ccccc3)CC2)cc1` (centres undefined): “inactive”; for `CCCCNC(=O)c1c[nH]c2ccc(S(=O)(=O)Nc3ccc(OCC)cc3)cc2c1=O`: “inactive”; for `CCOC(=O)c1sc(=NC(=O)c2ccc(Br)cc2)n(C)c1C`: “inactive”. The same measure, in the same setting: the same measure for `Cc1c(C)c2c(OCC(=O)NCCCO)cc3c(c2oc1=O)CCC(C)(C)O3`: “inactive”. On the same count and under the same terms, next, `Cc1ccc(C(=O)OCC(=O)NCc2cc(C)c(O)c(C)c2)cc1S(=O)(=O)N1CCCCC1`: 8.28 µM (active); `CCC(C)C(N=C1NS(=O)(=O)c2ccccc21)C(=O)N1CCC(C)CC1` (centres undefined): “inactive”.

Turning to `CCc1cc2c(=O)c(-c3ccc(F)cc3)c(C(F)(F)F)oc2cc1OCC(=O)O`, the Potency result was “inactive”. As for `CSc1nccc(NC(=O)c2ccc(C(C)(C)C)cc2)n1`, the Potency result is “inactive”. With `Cc1cc(OCC(=O)Nc2c(C)n(C)n(-c3ccccc3)c2=O)ccc1[N+](=O)[O-]`, the Potency result was “inactive”. Still for that read-out and setting: the same measure for `Nc1nc(Nc2ccccc2)nc(NCCO)c1[N+](=O)[O-]`: “inactive”; for `COc1ccc(CNC(=O)C(=O)NCC2OCCN2C(=O)c2ccc(OC)cc2)cc1` (centres undefined): “inactive”; for `O=CN1CCN(C(=O)c2ccc3c(c2)OCO3)CC1`: “inactive”. Still for that read-out and setting: next, `Cc1ccccc1N1CCN(CCCN2C(=O)C3CCCCN3C2=O)CC1` (centres undefined): “inactive”; `COc1ccc(CCNC(=O)C2CCCN(S(=O)(=O)c3ccc(OC)cc3)C2)cc1` (centres undefined): 9.28 µM (active); `Cc1ccc2c(c1)N(C(=O)CCC(=O)NCc1cccnc1)CCO2`: “inactive”. The same measure, in the same setting: the same measure for `COc1cccc(N2C(=O)C3CCCN3C2c2ccc(F)cc2)c1` (centres undefined): 10.4 µM (active). For `COCCNC(=O)c1ccc2c(c1)ncn2-c1ccc(C)c(Cl)c1`, the Potency entry was “inactive”. With `Cc1ccc(S(=O)(=O)N2CCN(C(=O)COC(=O)c3c(C)cc(C)cc3C)CC2)c(C)c1`, the Potency is 14.7 µM (active). Same read-out and setting: next, `Cc1ccc(CNC(=O)c2cc(-c3ccccc3C)n(CC3CC(c4cccc([N+](=O)[O-])c4)=NO3)n2)cc1` (centres undefined): 5.22 µM (active). For the compound `CCOC(=O)C(Cc1ccccc1)NC(=O)CCC(=O)c1ccc(OC)cc1` (centres undefined), the Potency result is “inactive”.

As for `COc1ccc(C(=O)CC(=O)C(=O)Nc2cc([N+](=O)[O-])ccc2OC)cc1`, the activity change, negative = inhibition was -19.7% [at 0.00184 µM].

For the compound `CC(C)CCN1CCC(C)(NC(=O)c2ccccc2)C1=O` (centres undefined), the Potency entry is “inactive”. Still for that read-out and setting: next, `CCn1c(SCC(=O)NCc2ccco2)nnc1-c1ccc(N)cc1`: “inactive”; `O=C(O)Cc1ccc(-c2ccccc2)cc1`: “inactive”; `CCn1c(C(O)c2cc(OC)ccc2OC)nc2ccccc21` (centres undefined): “inactive”. Turning to `COc1ccccc1CNC(=O)CN1CCC(n2cnc3cc(F)ccc32)CC1`, the Potency is 10.4 µM (active). The same measure, in the same setting: next, `C=CCOc1c(CNn2cn[nH]c2=S)cccc1OC`: “inactive”; `O=C(N/N=C/c1cccc(O)c1)c1cc2c(ccc3ccccc32)o1`: “inactive”; `CCOc1ccccc1N1CCN(C(=O)c2ccc3[nH]c(C)c(C)c3c2)CC1`: “inactive”. On the same count and under the same terms, next, `Cc1nnc(SCC(=O)N2c3ccccc3C(C)(c3ccc(Cl)cc3)CC2(C)C)s1` (centres undefined): 10.4 µM (active).

With `Cc1nn(-c2ccccc2)c(C)c1/C=N/NC(=O)CSc1nc2ccccc2c(=O)n1-c1ccccc1`, the Potency entry is “inactive”. Still for that read-out and setting: next, `Cc1ccc(C(=O)c2c(NC(=O)c3ccncc3)sc3c2CCCC3)cc1`: 6.57 µM (active). Take `CCCCc1nc2cc(C(=O)NCCc3cnn(C)c3)ccc2o1`: the Potency entry is “inactive”. On the same count and under the same terms, the same measure for `CNC(=O)O/N=C(\N)Cc1csc2ccc(Cl)cc12`: 3.7 µM (active); for `CSCC[C@H](NC(=O)N1CCn2c1nc1ccccc12)C(=O)NCc1ccc2c(c1)OCO2`: “inactive”.

For `CC(=O)Nc1ccc(NC(=O)CCCNC(=O)c2ccc(Cl)cc2)cc1`, the Potency result is “inactive”. Still for that read-out and setting: next, `CCCCCCCCCCCCN1C(=O)CSC1c1cccnc1` (centres undefined): 1.85 µM (active); `Cc1c(C(=O)NCCN(C)C)oc2ccc(S(=O)(=O)N3CCCC3)cc12`: “inactive”. Turning to `COc1ccc(NC(=S)NCCN2CCC(C)CC2)cc1`, the activity change, negative = inhibition is 17.2% [at 5.75 µM]. Turning to `C=CCOc1ccc(/C=C/C(=O)OCC(=O)NC(C)c2ccc(F)cc2)cc1` (centres undefined), the Potency result was “inactive”. Still for that read-out and setting: the same measure for `CC(=O)c1c(C)[nH]c(C(=O)COC(=O)CCOc2ccc(C)cc2)c1C`: “inactive”. Still for that read-out and setting: the same measure for `COc1ccccc1C(=O)NC(=O)COC(=O)C1CC1`: “inactive”; for `CC(C)c1ccc(O)c(CN2CCN(c3ccccc3)CC2)c1`: 3.29 µM (active); for `CSCCC(NC(=O)COc1ccccc1)C(=O)OCCOc1ccc(F)cc1` (centres undefined): “inactive”. Still for that read-out and setting: the same measure for `O=C1CSc2ccc(S(=O)(=O)NCc3ccccc3)cc2N1`: “inactive”; for `Oc1ccc(CN2CCN(c3ncccn3)CC2)cc1`: “inactive”. As for `COc1ccc(C2NC(=O)N(C)C(C)=C2[N+](=O)[O-])cc1` (centres undefined), the Potency result is “inactive”.

In the case of `O=C1NCC(=O)N(Cc2ccccc2)/C1=C/c1ccccc1`, the Potency entry is “inactive”.

In the case of `COc1cc(NC(=O)NCC2CCN(Cc3ccc(C)cc3)CC2)cc(OC)c1OC`, the Potency entry was “inactive”. Same read-out and setting: the same measure for `N#C/C(=C(/O)Cc1cccc2ccccc12)c1nc2ccccc2s1`: “inactive”. Turning to `CC(NC(=O)CNC(=O)Cc1cccc2ccccc12)c1ccc(S(N)(=O)=O)cc1` (centres undefined), the Potency result was “inactive”.

With `O=C(O)c1ccc2c(=O)n3c(nc2c1)/C(=C/c1ccc(OC(F)F)cc1OC(F)F)CC3`, the Potency entry is “inactive”.

Consider `COc1ccc(S(=O)(=O)NCC(=O)NC2CC2)cc1OC`, for which the Potency result is “inactive”. Turning to `COc1ccccc1C(CNC(=O)c1cccc(S(=O)(=O)Nc2ccc(F)cc2)c1)N(C)C` (centres undefined), the Potency is 13.1 µM (active). Regarding `Cc1coc2c1c(C)cc1oc(=O)c(CC(=O)NCC(=O)N[C@H](C(=O)O)C(C)C)c(C)c12`, the activity change, negative = inhibition is -9.45% [at 0.00184 µM].

Consider `COc1ccc(C(=O)OCC(=O)NCCCc2ccccc2)cc1OC`, for which the Potency entry was “inactive”. The same measure, in the same setting: the same measure for `Cc1c(Cl)cccc1NC(=S)NCc1ccc2c(c1)OCO2`: “inactive”; for `COc1ccccc1Nc1ncc(C(C)=O)c(C)n1`: “inactive”. Same read-out and setting: next, `O=C(NCc1ccccc1)C(c1ccccc1)N(C(=O)c1csnn1)c1ccc(F)cc1` (centres undefined): “inactive”; `O=C(Nc1cccc(Cl)c1)C1CCCN(c2cnccn2)C1` (centres undefined): “inactive”; `CCOC(=O)N1CCN(C(c2cccnc2)c2ccc3cccnc3c2O)CC1` (centres undefined): 11.7 µM (active). The same measure, in the same setting: the same measure for `O=C(CCN1C(=O)[C@H]2CC=CC[C@H]2C1=O)NCc1nc(-c2ccccc2)no1`: “inactive”; for `Cc1c(Cl)cccc1NC(=S)NCC(O)c1ccccc1` (centres undefined): “inactive”.
